Assay results reported in PubChem BioAssay (EPA / NIEHS).
Results filed as inconclusive are left out. The source made the active and inactive calls. How the source made its calls, unless noted: active means hit-call score of the fitted dose curve at least 0.9, where 1 is the maximum; inactive means score below 0.9.

Experiments:
[1] = CCTE_Shafer_MEA_dev_bursting_electrodes_number: CCTE's Neural Network Formation Assay for Number of Bursting Electrodes, Shafer Lab (AID 2284043; active means hit-call score of the fitted dose curve at least 0.9, where 1 is the maximum;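 on AC50: potency is for loss of bursting electrodes relative to DMSO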)
Method in brief: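 Read-out is the per-well number of electrodes bursting at least once every 2 minutes, recorded on days 5, 7, 9 and 12 and collapsed by trapezoidal area under the curve. Cultures were primary rat cortical neurons on MEA plates, treated continuously from plating.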

[2] = CCTE_Shafer_MEA_dev_AB: CCTE's Alamar Blue Assay for Cytotoxicity in the Neural Network Formation Assay, Shafer Lab (AID 2284083; active means hit-call score of the fitted dose curve at least 0.9, where 1 is the maximum;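 further: resazurin reduction fluorescence as viability of cultured neurons; twelve days of exposure from plating with re-dosing on DIV 5 and 9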)
Method in brief: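 Rat cortical primary cultures, 1.5 x 10^5 cells/well on MEA; continuous compound exposure over 12 days of network development, re-dosed with full medium change DIV 5 and 9. Alamar Blue fluorescence; loss of signal = cytotoxicity vs DMSO baseline.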

[3] = IUF_NPC1b_proliferation_BrdU_72hr: Leibniz Research Institute for Environmental Medicine (IUF) 72-hour Neural Progenitor Cell Bromodeoxyuridine (BrdU) Proliferation Assay (NPC1b) (AID 2284207)
Method in brief: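 Proliferation of primary human neural progenitor cells: 72 h compound treatment at 37C, 5% CO2, pH 7.2-7.6, in EGF/FGF-containing medium. Readout is BrdU uptake (last 16 h) by chemiluminescent ELISA, normalised to DMSO.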

[4] = CCTE_Mundy_HCI_Cortical_Synap_Neur_Matur_NeuriteSpotCountPerNeuriteLength: CCTE's Synaptogenesis and Neurite Maturation Assay in rat cortical cells for Neurite Spot Count per Neurite Length, Mundy Lab (AID 2284210)
Method in brief: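 Primary rat cortical neurons, compound exposure DIV 7–12, 288.33 h endpoint. Hoechst, anti-MAP2 and anti-synaptophysin labelling; neurite-associated puncta per neurite length scored by automated imaging relative to DMSO controls.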

[5] = CCTE_Mundy_HCI_Cortical_NOG_NeuriteLength: CCTE's Neurite Outgrowth Assay in rat cortical cells for Neurite Length, Mundy Lab (AID 2284213);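 on AC50: neurites imaged about 48 to 50 h after chemical exposure began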
Method in brief: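 Neurite length was read by high-content imaging of βIII-tubulin-labelled neurites in rat primary cortical cultures. Activity was fitted relative to DMSO.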

[6] = CCTE_Mundy_HCI_Cortical_Synap_Neur_Matur_NeuriteLength: CCTE's Synaptogenesis and Neurite Maturation Assay in rat cortical cells for Neurite Length, Mundy Lab (AID 2284214)
Method in brief: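 Rat primary cortical cells were plated, treated with AraC at DIV 5 to arrest glial growth, then chemical-dosed with media change at DIV 7 through DIV 12. Fixed cells stained for MAP2, synaptophysin and Hoechst; neurite length quantified by high-content imaging.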

[7] = CCTE_Mundy_HCI_Cortical_Synap_Neur_Matur_NeuriteSpotCountPerNeuron: CCTE's Synaptogenesis and Neurite Maturation Assay in rat cortical cells for Neurite Spot Count per Neuron Count, Mundy Lab (AID 2284215)
Method in brief: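 Read-out: neurite-associated synaptophysin puncta per neuron, imaged by high-content analysis after MAP2, synaptophysin and Hoechst staining. Rat primary cortical cultures, dosed DIV 7 through DIV 12; DMSO served as baseline.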

[8] = CCTE_Mundy_HCI_Cortical_Synap_Neur_Matur_SynapseCount: CCTE's Synaptogenesis and Neurite Maturation Assay in rat cortical cells for Synapse Count, Mundy Lab (AID 2284218)
Method in brief: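 Rat primary cortical cells in 96-well plates received AraC at DIV 5 and were dosed with chemicals at DIV 7 with media change, through DIV 12 (288.33 h). Synapses per neuron counted by high-content imaging of MAP2/synaptophysin/Hoechst staining, versus DMSO baseline.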

[9] = CCTE_Mundy_HCI_Cortical_Synap_Neur_Matur_CellBodySpotCount: CCTE's Synaptogenesis and Neurite Maturation Assay in rat cortical cells for Cell Body Spot Count, Mundy Lab (AID 2284223)
Method in brief: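 Read-out: cell body-associated synaptophysin puncta per neuron, imaged after MAP2, synaptophysin and Hoechst staining. Rat cortical cells, AraC DIV 5, chemical dosing DIV 7, fixation DIV 12. Activity fitted in positive direction relative to DMSO baseline.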

[10] = IUF_NPC2c_oligodendrocyte_migration_120hr: Leibniz Research Institute for Environmental Medicine (IUF) 120-hour Neural Progenitor Cell Migration Assay for Oligodendrocyte Migration (NPC2c) (AID 2284297);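 further: O4-positive oligodendrocyte migration distance divided by radial glia migration distance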
Method in brief: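 hNPC spheres (GW 16-19 cortex), PDL/laminin, DMEM/F12 3:1 + 1% N2, 37C. Dosing day 0–5, half feed day 3, DMSO ≤0.1%. Fixed 120 h; O4 ICC + Hoechst, HCI. Readout: mean oligodendrocyte distance from sphere edge / radial glia distance.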

[11] = IUF_NPC2a_radial_glia_migration_120hr: Leibniz Research Institute for Environmental Medicine (IUF) 120-hour Neural Progenitor Cell Migration Assay for Radial Glia Migration (NPC2a) (AID 2284298)
Method in brief: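 Hoechst-stained nuclei imaged at 120 h; algorithm maps sphere core by densest nuclei, sets migration edge at density threshold, gives radial glia migration distance (um) per well vs DMSO. hNPC spheres (0.3 mm), PDL/laminin, DMEM/F12 3:1 + 1% N2.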

[12] = IUF_NPC2a_radial_glia_migration_72hr: Leibniz Research Institute for Environmental Medicine (IUF) 72-hour Neural Progenitor Cell Migration Assay for Radial Glia Migration (NPC2a) (AID 2284299)
Method in brief: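 Human fetal cortex (GW 16-19) neural progenitor spheres, 0.3 mm, plated on poly-D-lysine/laminin in N2 differentiation medium with compound from day 0. Radial glia migration distance (um, sphere core edge to migration edge) measured manually in four directions on 72 h brightfield images; well mean used.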

[13] = IUF_NPC2b_neuronal_migration_120hr: Leibniz Research Institute for Environmental Medicine (IUF) 120-hour Neural Progenitor Cell Migration Assay for Neuron Migration (NPC2b) (AID 2284300)
Method in brief: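 hNPC spheres, PDL/laminin, DMEM:F12 3:1 + 1% N2, 37C/5% CO2; 7 concentrations + solvent control (DMSO ≤0.1%), 5 d exposure, half-feed day 3. Fix 120 h, TUBB3 ICC, HCI: mean neuron migration distance ÷ glia distance.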

[14] = IUF_NPC3_neuronal_differentiation_120hr: Leibniz Research Institute for Environmental Medicine (IUF) 120-hour Neuronal Differentiation Assay (NPC3) (AID 2284301)
Method in brief: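 Single 0.3 mm neurospheres from human fetal cortex were plated in differentiation medium containing test compound. Medium was half-replaced on day 3. After 120 h cells were fixed, immunostained and imaged, and neuronal fraction was scored against DMSO control.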

[15] = IUF_NPC2-5_cytotoxicity_72hr: Cytotoxicity Assessment at 72 hours in the Leibniz Research Institute for Environmental Medicine (IUF) Neural Progenitor Cell Migration and Differentiation Assay for Cytotoxicity (NPC2-5) (AID 2284306; active means hit-call score of the fitted dose curve at least 0.9, where 1 is the maximum;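 further: LDH release into supernatant measured by resorufin fluorescence marking membrane damage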)
Method in brief: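 Membrane integrity loss was scored from fluorescence (RFU) of resorufin generated by LDH in culture supernatant, 72 h after dosing. Differentiating human progenitor spheres received seven serial compound concentrations alongside a solvent control.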

[16] = IUF_NPC2-5_cytotoxicity_120hr: Cytotoxicity Assessment at 120 hours in the Leibniz Research Institute for Environmental Medicine (IUF) Neural Progenitor Cell Migration and Differentiation Assay (NPC2-5) (AID 2284307; active means hit-call score of the fitted dose curve at least 0.9, where 1 is the maximum;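 on AC50: LDH released into supernatant as membrane damage marker via resorufin fluorescence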)
Method in brief: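 hNPC spheres on PDL/laminin, N2 medium, 37C; 7 concs + solvent control, DMSO ≤0.1%; 5-day exposure, half medium changed day 3. LDH in supernatant at 120 h, resazurin→resorufin fluorescence, gain-of-signal.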

[17] = IUF_NPC2-5_cell_number_120hr: Cell Number Assessment at 120 hours in the Leibniz Research Institute for Environmental Medicine (IUF) Neural Progenitor Cell Migration and Differentiation Assay (NPC2-5) (AID 2284308);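 further: count of Hoechst-stained nuclei in migration zone around plated human neural progenitor spheres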
Method in brief: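 Hoechst-stained nuclei within the migration area were counted by automated high content imaging after 120 h. Single hNPC spheres differentiated on poly-D-lysine/laminin in DMEM/F12 (3:1) with 1% N2, compound present throughout, DMSO ≤0.1%.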

[18] = IUF_NPC2-5_viability_120hr: Viability Assessment at 120 hours in the Leibniz Research Institute for Environmental Medicine (IUF) Neural Progenitor Cell Migration and Differentiation Assay (NPC2-5) (AID 2284312)
Method in brief: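 Alamar blue resorufin fluorescence read after 5 days of differentiation, with compound present from day 0 and replenished at day 3. Primary hNPC spheres on laminin-coated plates, 37C; seven concentrations plus solvent control, fitted against DMSO.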

Measured: AC50

CCOP(=O)(OCC)SCSC(C)(C)C
active: [1] 9.83 µM | [2] 90.6 µM | [5] 49.5 µM | [11] 0.875 µM
inactive: all other assays above

C[C@H](N)Cc1ccccc1
inactive: [1] | [4] | [5] | [6] | [7] | [8] | [9]

O.O.O.O.O.[Cd+2].[Cd+2].[Cl-].[Cl-].[Cl-].[Cl-]
inactive: [9]
active: [1] 0.3 µM | [2] 0.458 µM | [4] 4.37 µM | [5] 30.8 µM | [6] 1.84 µM | [7] 1.62 µM | [8] 1.67 µM

CCOP(=O)(Oc1cnc(C(C)(C)C)nc1)OC(C)C (configuration not stated)
active: [2] 11.7 µM | [3] 2.63 µM
inactive: all other assays above

CC1(C)C(C=C(Cl)Cl)[C@H]1C(=O)O[C@H](C#N)c1cccc(Oc2ccccc2)c1 (some centres not stated)
inactive: [3] | [10] | [11] | [12] | [13] | [14] | [15] | [16] | [17] | [18]

[CH3][Sn]([CH3])[CH3]
inactive: [4] | [9]
active: [1] 0.245 µM | [2] 1.58 µM | [5] 1.78 µM | [6] 2.41 µM | [7] 1.77 µM | [8] 1.79 µM

O=C1N[C@@H]2C(=C[C@H](O)[C@@H](O)[C@H]2O)c2cc3c(c(O)c21)OCO3
active: [3] 0.0216 µM | [11] 0.037 µM | [12] 0.045 µM | [14] 0.0111 µM | [16] 0.0131 µM | [17] 0.0267 µM | [18] 0.0242 µM
inactive: [10] | [13] | [15]

C[n+]1ccc(-c2ccccc2)cc1
active: [1] 4.7 µM | [3] 4.54 µM
not listed: [4] | [5] | [6] | [7] | [8] | [9]
inactive: all other assays above

CC1(C)[C@H](C=C(Cl)Cl)[C@H]1C(=O)OCc1c(F)c(F)cc(F)c1F
active: [1] 23.3 µM | [3] 0.897 µM | [4] 12.9 µM | [5] 78.2 µM | [6] 9.91 µM | [7] 9.68 µM | [8] 9.74 µM | [9] 12.8 µM
not listed: [2]
inactive: all other assays above

COP(=O)(OC)SCN1C(=O)c2ccccc2C1=O
active: [3] 24.8 µM
inactive: all other assays above

C=CCN1CC[C@]23c4c5ccc(O)c4O[C@H]2C(=O)CC[C@@]3(O)[C@H]1C5
inactive: [4] | [5] | [6] | [7] | [8] | [9]

CCOP(=S)(OCC)SCS(=O)C(C)(C)C (configuration not stated)
active: [3] 2.34 µM
not listed: [2]
inactive: all other assays above

CC(=O)[O-].[Tl+]
inactive: [1] | [2] | [15] | [16]
active: [3] 82.1 µM | [4] 35.1 µM | [5] 75.3 µM | [6] 23.8 µM | [7] 24.4 µM | [8] 31.9 µM | [9] 30.1 µM | [10] 59.4 µM | [11] 44.2 µM | [12] 62.7 µM | [13] 33 µM | [14] 50.1 µM | [17] 35.4 µM | [18] 21.6 µM
